# RORgamma inh: blocks mouse ROR gamma transcriptional activity | AID 2551 | hit rate 5.4% among 310,000 | P51450 | Potency, µM (series often up to 53.6 µM), for inactives: at the top dose activity change, negative = inhibition, hits mostly inhibitors | Drosophila S2 Gal4-RORgamma UAS-luciferase reporter, 20 h; further: nearly all actives have a fitted effect of over 60% in size
#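 Read-out: Photinus luciferase luminescence; inhibitors lower reporter signal. Insect Schneider cells with Gal4-ROR gamma fusion under metallothionein promoter, UAS reporter; 700 uM final copper sulfate induction, 20 hr, ambient temperature.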
# TDP1 block: blocks human tyrosyl-DNA phosphodiesterase 1; hit rate 0.28% among 350,000; recombinant TDP1, AlphaScreen DNA substrate cleavage; Potency, µM (titrated, usually from 130 µM), for the others: at the top dose activity change, negative = inhibition, actives largely listed as inhibitors; Q9NUW8; further: nearly all actives have a fitted effect of over 40% in size
# Target sequence (Q9NUW8 whole entry, looked up): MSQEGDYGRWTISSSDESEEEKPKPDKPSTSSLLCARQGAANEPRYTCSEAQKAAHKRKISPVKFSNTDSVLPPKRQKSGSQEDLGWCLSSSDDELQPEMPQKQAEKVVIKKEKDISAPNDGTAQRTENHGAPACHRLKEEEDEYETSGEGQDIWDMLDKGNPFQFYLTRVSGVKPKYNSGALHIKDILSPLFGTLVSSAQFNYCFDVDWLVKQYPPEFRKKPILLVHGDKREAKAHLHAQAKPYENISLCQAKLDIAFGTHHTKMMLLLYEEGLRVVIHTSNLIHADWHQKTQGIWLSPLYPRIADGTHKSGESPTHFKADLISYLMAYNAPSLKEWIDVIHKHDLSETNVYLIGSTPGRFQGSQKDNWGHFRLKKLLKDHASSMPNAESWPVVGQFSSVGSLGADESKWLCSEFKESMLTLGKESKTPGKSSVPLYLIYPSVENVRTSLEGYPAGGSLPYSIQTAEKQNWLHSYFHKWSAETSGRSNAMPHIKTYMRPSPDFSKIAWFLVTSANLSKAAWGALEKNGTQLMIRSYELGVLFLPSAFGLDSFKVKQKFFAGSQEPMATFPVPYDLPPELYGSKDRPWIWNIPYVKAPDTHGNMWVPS
#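 Enzyme-compound mixtures sat 15 min at room temperature, followed by a 5 min reaction with 15 nM final substrate and 10 min with AlphaScreen beads. Recombinant human Tdp1 was used at 1 nM final.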
# VP16 counter: counter-screen for ROR gamma inhibitors: Gal4-VP16 reporter; Drosophila S2 Gal4-VP16 UAS-luciferase, luminescence, 20 h; Potency, µM (top dose mostly 53.6 µM), inactives show at the top dose activity, negative = inhibition, hits mostly inhibitors; hit rate 3.5% among 310,000;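 further: Gal4-VP16 expression switched on by copper sulfate through the metallothionein promoter; nearly all actives have a fitted effect of over 50% in size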
# DT40 TDP1 no CPT: qHTS for Inhibitors of human tyrosyl-DNA phosphodiesterase 1 (TDP1): qHTS in cells in absence of CPT. Potency, µM (highest dose often 46.2 µM), for inactives: at the top dose activity change, negative = growth inhibition, usual class: inhibitors. hit rate 15% among 420,000. DT40 Tdp1-/- hTDP1 cells, no CPT, ATP luminescence, 48 h; further: nearly all actives have a fitted effect of over 55% in size
#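 Cells were dispensed at 400 per well, compounds added by pin tool, plates incubated ≥48 hr at 37 °C, then CellTiter-Glo added for 30 min at room temperature before luminescence reading. Line: DT40 Tdp1-/- complemented with hTDP1; camptothecin omitted.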
# DT40 TDP1 CPT: growth inhibition of DT40 Tdp1-/-;hTDP1 cells with camptothecin (screen for TDP1 inhibitors); Potency, µM (series often up to 46.2 µM), for the others: top-dose activity change, negative = growth inhibition, actives largely listed as inhibitors; chicken DT40 Tdp1-/-;hTDP1 cells + 20 nM CPT, ATP luminescence, 48 h; hit rate 12% among 420,000; further: nearly all actives have a fitted effect of over 55% in size
#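 Chicken DT40 Tdp1-/- cells complemented with human TDP1, 400 cells/well, exposed to compounds plus 20 nM camptothecin for at least 48 h at 37 C; viability read as ATP content by CellTiter-Glo luminescence.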
# * = called active by the depositor; ? = inconclusive; / = not tested or not shown; [ ] = another dose, or the depositor's remark. This is a sample that favours compounds with a hit; in the whole collection about 19% have one here. The call rests on the fitted dose curve; in most records, active means well fitted curve in the direction sought with a large enough effect; inconclusive means small, poorly fitted or top-dose-only effect, or another doubt; inactive means no such curve, though single readings can be large; an effect the other way counts as inactive or inconclusive. On the % scale 0 is the no-effect control and ±100 the full control effect; potency means the concentration at half of the fitted maximal effect.
SMILES,RORgamma inh,TDP1 block,VP16 counter,DT40 TDP1 no CPT,DT40 TDP1 CPT
O=S(=O)(c1ccc(Oc2ccc(Br)cc2)cc1)N1CCOCC1,?,2.2%,?,23.1µM*,16.4µM*
Cc1cc(-c2n[nH]c(=S)n2-c2ccc(F)cc2)nn1C,-21.6%,/,1.3%[10 µM],8.2%,-2.2%
Cc1cc(C)c2nc(NNC(=O)c3ccc(S(=O)(=O)N4CCCCC4)cc3)sc2c1,3.16µM*,9.2%,8.91µM*,3.26µM*,4.61µM*
Cc1cc(C)c(NC(=O)Cn2c(=O)c3cccn3c3ccccc32)c(C)c1,-30.6%,-7.1%,-8.1%,-25.6%,?
Cc1ccc2[nH]c(=O)c(CN(Cc3cccnc3)C(=O)c3ccncc3)cc2c1,-7.9%,-7.4%,-6.6%,20.6µM*,?
CCOc1ccc(S(=O)(=O)N(CC(=O)NC2CCCCC2C)Cc2ccco2)cc1 (stereo not drawn),?,2.4%,?,25.9µM*,14.6µM*
O=C(Nc1ccc2c(c1)OCO2)c1cc(C2CCCCN2C(=O)c2ccc3ccccc3c2)on1 (stereo not drawn),/,/,/,14.6µM*,18.4µM*
CCOc1ccccc1C(=O)N(CN1CCCC1=O)c1ccc(C)c(Cl)c1,-19.6%,6.9%,-3.7%,3.66µM*,3.66µM*
COC(=O)CCCN1C(=O)c2cccc3cccc(c23)C1=O,?,3.5%,7.2%,-18.2%,12.4%
O=C(NNc1c2ccccc2nc2ccccc12)c1ccc(O)cc1O,4.1%,11.2%,-24.1%,16.4µM*,?
C=C(C)CNC(=S)N/N=C/c1ccco1,0.562µM*,3.8%,3.16µM*,5.17µM*,18.4µM*
COc1ccc(CCN(C)C(=S)NC(=O)c2ccc(F)cc2Cl)cc1OC,1.58µM*,7.7%,3.98µM*,?,?
Cc1cccc(NC(=O)CSc2nc(C)nc3c2c(=O)n(C)c(=O)n3C)c1,9.1%,4.9%,0.3%,-22.3%,?
CCOc1ccc(CNC(=O)c2ccc(NC(=O)c3nsc4ccccc34)cc2)cc1,/,0.0%,/,-16.2%,?
Cn1c(Cc2nc3ccccc3n2C)nc2ccccc21,/,0.0%,/,?,?
CCc1ccc(S(=O)(=O)c2nnn3c2nc(Nc2ccc(NC(C)=O)cc2)c2sccc23)cc1,/,/,/,?,23.1µM*
O=C1NCCN1Cc1ccc(Cl)cc1,0.6%,-1.1%,5.0%,-0.5%,11.7%
CCOC(=O)c1c(C)[nH]c(C(=O)N/N=C/c2cccc(OC)c2)c1C,?,-0.6%,0.6%,14.6µM*,?
COc1ccc(-c2csc(Nc3ccccc3)n2)cc1,-22.1%,2.7%,2.3%,?,?
CCOC(=O)c1c(-c2cccs2)csc1NC(=O)CC(C)C,30.7%,/,-6.0%,20.6µM*,18.4µM*
CC(C)CC(=O)N=Nc1c(O)[nH]c2ccccc12,7.3%,3.5%,27.1%,-6.5%,0.1%
CCn1c(C)nnc1SCC(=O)NC1CCCC1,-15.4%,0.0%,1.8%,-3.7%,-0.8%
COc1ccc(-c2nc3ccc(C)cn3c2CC(C)(C)C)cc1OC,/,/,/,20.6µM*,18.4µM*
Nc1nc(SCC(=O)N2CCCCC2)[nH]c(=O)c1NC(=O)c1ccccc1F,-14.2%,5.9%,-10.3%,-4.0%,2.9%
CCOC(=O)C(C)n1cnc2c(nnn2-c2ccccc2)c1=O (stereo not drawn),-17.4%,/,-11.9%,-14.3%,8.9%
SMILES,RORgamma inh,TDP1 block,VP16 counter,DT40 TDP1 no CPT,DT40 TDP1 CPT
O=C(NCCc1ccc(Cl)cc1)C1CCCN(c2ncnc3c2nc2n3CCCCC2)C1 (stereo not drawn),-17.4%,5.3%,-1.9%,?,?
C(=N\Nc1nc2ccccc2[nH]1)/C1CCCCC1,11.2µM*,8.0%,?,?,18.4µM*
C=CCSc1nc(C)c(CCC(C)C)c(=O)[nH]1,-19.0%,/,3.3%,?,?
CN(CCc1ccccc1)C(=O)c1ccc(NC(=O)Cc2ccc(NC(=O)C3CCN(C(=O)C4CCCCC4)CC3)cc2)cc1,/,/,/,16.4µM*,?
c1ccc2c(c1)[nH]c1c(N3CCSCC3)ncnc12,?,1.0%,-0.3%,18.4µM*,?
Cc1nnc(SCC(=O)N2CC(=O)Nc3ccccc32)n1C,5.9%,5.1%,-1.7%,-14.0%,-10.4%
Cc1cccc2sc(NNC(=O)c3ccc4c(c3)OCCO4)nc12,7.94µM*,9.2%,12.6µM*,?,?
COc1ccccc1C(=O)N/C(=C/c1ccc(Br)cc1)C(=O)NCCO,-5.8%,-1.0%,3.5%,-4.9%,-21.2%
N#CC1=C(N)Oc2n[nH]c(-c3cccs3)c2C1c1cccnc1 (stereo not drawn),8.6%,9.6%,-4.8%,-17.6%,?
COc1ccc(NC(=O)C(C)n2nc(-c3cc(C)ccc3C)c3c(c2=O)CCCC3)cc1 (stereo not drawn),/,7.0%,/,?,20.6µM*
Cc1ccc(S(=O)(=O)N2CCN(C(=O)CCn3nc(C)c(C)c3C)CC2)cc1C,0.5%,3.8%,-10.7%,-17.1%,-4.5%
O=C(CC1CCCCC1)NCc1ccc(Cl)cc1,-7.2%,/,-1.1%,-13.4%,7.9%
Cc1ccc(-c2nnc3ccccc3c2C(=O)Nc2ccc(F)cc2)cc1,/,0.0%,/,-23.4%,?
CC(C)(C)c1ccc(OCCC(=O)OCC(=O)Nc2cccnc2Cl)cc1,/,/,/,16.4µM*,?
COCCn1c(=S)[nH]c2cc(C(=O)N3CCN(c4ccccc4OC)CC3)ccc2c1=O,14.1µM*,1.0%,?,?,?
CCc1ccc(C(=O)c2cnc3ccc(C)cc3c2S(=O)(=O)c2ccc(OC)cc2)cc1,/,3.9%,/,18.4µM*,23.1µM*
COc1ccc(N=c2oc3c(OC)cccc3cc2C(=O)NCc2ccco2)c(OC)c1,47.2%,-1.0%,0.0%,13µM*,?
O=C(Nc1ccc(O)cc1)c1cccc(Oc2ccc([N+](=O)[O-])cc2)c1,-34.3%,-8.3%,-0.5%,18.4µM*,?
COC(=O)C1=C(C)N(Cc2ccc(C)cc2)C(=O)/C1=C\c1cc(OC)c(OC)c(OC)c1,9.4%,9.4%,?,20.6µM*,?
O=C(Nc1ccc2c(c1)OCO2)c1cc(C2CCCN(C(=O)C3CCCCC3)C2)on1 (stereo not drawn),/,/,/,?,23.1µM*
COc1ccccc1CNC(=O)C1CCCN(c2nnc(-n3c(C)ccc3C)s2)C1 (stereo not drawn),/,2.5%,/,?,16.4µM*
CC1(C)CC(NC(=O)C(c2ccccc2)c2ccccc2)CC(C)(C)N1,-1.9%,/,0.4%,23.1%,5.4%
Cc1ccc(-c2c(C(=O)N/N=C/C3CC=CCC3)nnn2-c2nonc2N)cc1 (stereo not drawn),8.3%,1.6%,4.7%,?,-3.3%
O=C(N/N=C/c1ccc([N+](=O)[O-])o1)C(=O)Nc1ccc(C(=O)O)cc1,3.8%,/,4.3%,-13.9%,-24.1%
